In PubChem BioAssay AID1049 (The Scripps Research Institute Molecular Screening Center, 2008):
Out of some 200,000 compounds screened, about 780 (0.39%) were called active. What follows is part of a selection rich in actives, with near analogues and random picks from the rest. Unmarked numbers belong to inactive results. No stated cut-off is given here; in the data, active means TR-FRET ratio above about 2000; inactive means the rest.

experiment: TR-FRET signal artefacts, primary screen, artefact control for PPARgamma SRC-2 agonist project, biochemical (AID 1049); details: TR-FRET artefact counter-screen; at 8 µM; active compounds read high

**Q.** With `C/C(=N\N1CCN(Cc2ccc(C)cc2)CC1)c1ccco1` as the compound, how does the TR-FRET ratio read?
**A.** The TR-FRET ratio was 1400.

**Q.** Which TR-FRET ratio does the source give for `COC(=O)c1cc2n(n1)CCCNC2=O` here?
**A.** Its TR-FRET ratio is 1460.

**Q.** For `COCC(=O)Nc1nnc(COc2ccccc2)s1`, which TR-FRET ratio is on record?
**A.** The TR-FRET ratio was 1270.

**Q.** With `CC(=O)N1c2ccccc2N(Cc2ccc([N+](=O)[O-])cc2)C(=O)C1(C)C` as the compound, how does the TR-FRET ratio read?
**A.** Its TR-FRET ratio is 1510.

**Q.** With `Cc1cccc(OCc2nnc(SCC(=O)N3CCN(C(=O)c4ccco4)CC3)n2C)c1C` as the compound, how does the TR-FRET ratio read?
**A.** Its TR-FRET ratio is 1760.

**Q.** For `Cc1cc(C)c2c(NC(=O)C3CC3)nn(C)c2n1`, which TR-FRET ratio is on record?
**A.** The TR-FRET ratio was 1370.

**Q.** Which TR-FRET ratio does the source give for `O=C(NCc1ccco1)c1cc2sccc2n1Cc1ccc(F)cc1` here?
**A.** Its TR-FRET ratio is 1520.

**Q.** With `COc1ccc(CN2CCCC(CNC(=O)c3ccc(F)cc3)C2)cc1OC` (stereo not given) as the compound, how does the TR-FRET ratio read?
**A.** The TR-FRET ratio was 1400.

**Q.** For `Cc1nc2ccccc2n1CC(=O)N/N=C/c1cccnc1`, which TR-FRET ratio is on record?
**A.** The TR-FRET ratio was 1640.

**Q.** With `O=C(CSc1c2c(nc3ccc(Cl)cc13)CCCC2)NCc1ccco1` as the compound, how does the TR-FRET ratio read?
**A.** The TR-FRET ratio was 2000 (active).

**Q.** For `CC(NC(=O)COC(=O)c1cc(=O)[nH]c2ccccc12)c1ccccc1` (stereo not given), which TR-FRET ratio is on record?
**A.** Its TR-FRET ratio is 1810.

**Q.** With `O=C(/C=C/c1ccc(Cl)cc1Cl)NCc1ccco1` as the compound, how does the TR-FRET ratio read?
**A.** The TR-FRET ratio was 1530.

**Q.** Which TR-FRET ratio does the source give for `CN(Cc1cccc2ncccc12)C(=O)CC1C(=O)NCCN1Cc1ccc(F)cc1` (stereo not given) here?
**A.** The TR-FRET ratio was 1420.

**Q.** With `Cc1cc(C)c2nc(N3CCCC3)c(C#N)cc2c1` as the compound, how does the TR-FRET ratio read?
**A.** The TR-FRET ratio was 1740.

**Q.** Which TR-FRET ratio does the source give for `Cc1cc(N2C(=O)C(=O)/C(=C(/O)c3ccc(Cl)cc3)C2c2cccc(Br)c2)no1` (stereo not given) here?
**A.** The TR-FRET ratio was 1980 (active).

**Q.** Which TR-FRET ratio does the source give for `COCCNC(=S)N/N=C/c1c(C)[nH]c2ccccc12` here?
**A.** The TR-FRET ratio was 1410.

**Q.** For `CCN=C1S/C(=C\c2cc(Br)ccc2OCC(=O)OCC)C(=O)N1CC`, which TR-FRET ratio is on record?
**A.** Its TR-FRET ratio is 1500.

**Q.** With `Cc1cc(C)c(NC(=O)c2oc3ccccc3c2COc2ccccc2)c(C)c1` as the compound, how does the TR-FRET ratio read?
**A.** The TR-FRET ratio was 1540.

**Q.** With `CCC(C)(C)NC(=O)/C=C/c1cc(OC)c(OC)c(S(=O)(=O)N2CCc3ccccc32)c1` as the compound, how does the TR-FRET ratio read?
**A.** Its TR-FRET ratio is 1580.

**Q.** For `CN(CC(=O)N1CCN(c2ccccc2)CC1)S(=O)(=O)c1cccs1`, which TR-FRET ratio is on record?
**A.** Its TR-FRET ratio is 1460.

**Q.** With `C/C(=N\OCC(=O)Nc1ccc(Br)cc1)c1cccs1` as the compound, how does the TR-FRET ratio read?
**A.** Its TR-FRET ratio is 1350.

**Q.** For `C/C=N/NC(=O)CCCC(=O)N/N=C/C`, which TR-FRET ratio is on record?
**A.** The TR-FRET ratio was 1590.

**Q.** For `CCCOc1ccc(C2C(C(=O)c3ccc(C)o3)=C(O)C(=O)N2CCCn2ccnc2)cc1` (stereo not given), which TR-FRET ratio is on record?
**A.** The TR-FRET ratio was 2170 (active).

**Q.** For `Cc1cccc(OCc2ccc(C(=O)Nc3ccc(F)cc3)cc2)c1`, which TR-FRET ratio is on record?
**A.** The TR-FRET ratio was 1560.

**Q.** For `COc1ccc(-c2csc(Cc3nc(O)cs3)n2)cc1`, which TR-FRET ratio is on record?
**A.** The TR-FRET ratio was 1650.

**Q.** For `Cc1cccc(N2CCN(C(=O)c3cccc(S(=O)(=O)N4CCc5ccccc5C4)c3)CC2C)c1` (stereo not given), which TR-FRET ratio is on record?
**A.** Its TR-FRET ratio is 1420.

**Q.** Which TR-FRET ratio does the source give for `O=C(O)CC/C(=N\NC(=O)c1ccc(F)cc1)c1ccc(Br)cc1` here?
**A.** The TR-FRET ratio was 1580.

**Q.** For `CCCCCC(O)c1cccc(OCc2ccc3ccccc3n2)c1` (stereo not given), which TR-FRET ratio is on record?
**A.** The TR-FRET ratio was 1460.

**Q.** With `CC(C)(C)NC(=O)C(=O)NN=C1CCCCCCC1` as the compound, how does the TR-FRET ratio read?
**A.** The TR-FRET ratio was 1240.

**Q.** With `COc1cccc(NC(=O)CN(C)C(C)C(=O)Nc2ccc(C#N)cc2)c1` (stereo not given) as the compound, how does the TR-FRET ratio read?
**A.** Its TR-FRET ratio is 1560.

**Q.** With `Cc1ccccc1N1C(=O)C(Oc2ccc(Cl)cc2)C1CNCC1CCCO1` (stereo not given) as the compound, how does the TR-FRET ratio read?
**A.** The TR-FRET ratio was 1310.

**Q.** With `CCOC(=O)c1ccc(NC(=O)c2cc(=O)[nH]c3ccccc23)cc1` as the compound, how does the TR-FRET ratio read?
**A.** The TR-FRET ratio was 1510.

**Q.** Which TR-FRET ratio does the source give for `COc1cc2c(cc1OC)C(Nc1ccc(S(N)(=O)=O)cc1)=NC(C)(C)C2` here?
**A.** Its TR-FRET ratio is 2460 (active).

**Q.** With `OCC1(CCc2ccccc2)CCN(Cc2ccc3nsnc3c2)CC1` as the compound, how does the TR-FRET ratio read?
**A.** Its TR-FRET ratio is 2040 (active).

**Q.** For `CC(=O)c1ccc(-n2nnnc2SCC(=O)N2CCN(C(=O)c3ccco3)CC2)cc1`, which TR-FRET ratio is on record?
**A.** The TR-FRET ratio was 1580.

**Q.** With `COc1ccc(/C(O)=C2/C(=O)C(=O)N(c3nc(C)c(C)s3)C2c2ccco2)cc1` (stereo not given) as the compound, how does the TR-FRET ratio read?
**A.** Its TR-FRET ratio is 2180 (active).

**Q.** With `C/C(N)=C(/C#N)C(=O)COC(=O)c1cc(-c2ccccc2)nc2ccc(Br)cc12` as the compound, how does the TR-FRET ratio read?
**A.** The TR-FRET ratio was 1540.

**Q.** With `COc1cccc(CN2CCNC(=O)C2CC(=O)N(C)CCc2ccccn2)c1` (stereo not given) as the compound, how does the TR-FRET ratio read?
**A.** The TR-FRET ratio was 1620.

**Q.** With `COc1ccc(-n2c(O)c(C=NCC(c3ccco3)N3CCCC3)c3ccccc3c2=O)cc1OC` (stereo not given) as the compound, how does the TR-FRET ratio read?
**A.** Its TR-FRET ratio is 1590.

**Q.** Which TR-FRET ratio does the source give for `CCN(CC)C(=O)C(=O)Nc1cccc(Br)c1` here?
**A.** The TR-FRET ratio was 1590.

**Q.** Which TR-FRET ratio does the source give for `COc1ccc(-c2nnco2)cc1OC` here?
**A.** Its TR-FRET ratio is 1520.

**Q.** With `Cc1cc2ccccc2n1CCC(=O)O` as the compound, how does the TR-FRET ratio read?
**A.** The TR-FRET ratio was 1790.

**Q.** For `COc1ccc2c(Cl)c(-c3nnco3)sc2c1`, which TR-FRET ratio is on record?
**A.** The TR-FRET ratio was 2130 (active).

**Q.** For `O=C(CSCc1ccccc1)N1CCc2ccccc21`, which TR-FRET ratio is on record?
**A.** The TR-FRET ratio was 1410.

**Q.** With `O=c1[nH]cnc2c1c(-c1ccccc1)cn2-c1ccc(F)cc1` as the compound, how does the TR-FRET ratio read?
**A.** Its TR-FRET ratio is 1650.

**Q.** With `Cc1ccc(C)c(Cn2cnc3c(oc4ccccc43)c2=O)c1` as the compound, how does the TR-FRET ratio read?
**A.** Its TR-FRET ratio is 1620.

**Q.** Which TR-FRET ratio does the source give for `CCOC(=O)N1CCC(NC(=O)COc2cc(=O)n(C)c3ccccc23)CC1` here?
**A.** The TR-FRET ratio was 1480.

**Q.** For `COc1cc(/C=N/N=C(\N)c2nonc2N)cc(OC)c1OC`, which TR-FRET ratio is on record?
**A.** The TR-FRET ratio was 1490.

**Q.** With `Cc1ccc(-c2cc(C(=O)NCc3cn(C)nc3C)c3cc(Br)ccc3n2)cc1` as the compound, how does the TR-FRET ratio read?
**A.** The TR-FRET ratio was 2980 (active).

**Q.** With `CCOC(=O)C1CCN(C(=O)Cn2cc(C#N)c3ccccc32)CC1` as the compound, how does the TR-FRET ratio read?
**A.** Its TR-FRET ratio is 1470.

**Q.** For `COc1cc2c(cc1OC)C(C(C)C)=NC(C)(C)C2`, which TR-FRET ratio is on record?
**A.** Its TR-FRET ratio is 1430.

**Q.** With `O=C(c1ccccc1Cl)N(Cc1ccccc1F)N1C(=O)CCCC1=O` as the compound, how does the TR-FRET ratio read?
**A.** Its TR-FRET ratio is 1650.

**Q.** With `CC(C)NC(=O)CSc1ccccc1C(=O)NCc1ccc2c(c1)OCO2` as the compound, how does the TR-FRET ratio read?
**A.** The TR-FRET ratio was 1420.

**Q.** With `Cc1ccc(S(=O)(=O)NC(C(=O)N2CCOCCOCCOCCOCC2)c2ccccc2)cc1` (stereo not given) as the compound, how does the TR-FRET ratio read?
**A.** The TR-FRET ratio was 1360.

**Q.** Which TR-FRET ratio does the source give for `N#Cc1c2c(c(-c3ccccc3)[nH]c1=O)CCCC2` here?
**A.** The TR-FRET ratio was 1620.
